In PubChem BioAssay (Tox21) one finds outcome data, which are given here for 20 compounds.

Records with an inconclusive call do not appear. Active and inactive are the calls of the source. Calls follow the shape of the dose curve; as a rule, active = well fitted activation curve with a large enough effect in the signal ratio in the repeat runs, with a control signal flat (not every such curve was filed as active); inconclusive = weak or mixed curves; inactive = flat fitted curve, though single readings scatter; the % refers to the signal ratio.

The test is described as follows: qHTS assay for small molecule activators of the heat shock response signaling pathway (AID 743210). The following applies: HeLa HSE-bla reporter, beta-lactamase ratio, 5 h; series mostly up to 62.6 µM. In outline: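 HSE-bla HeLa cells (beta-lactamase reporter under heat shock response elements) were exposed to compounds for 5 h at 37 C, then loaded with LiveBLAzer B/G FRET substrate for 2.5 h at room temperature before fluorescence reading.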
For orientation: Quantitative high-throughput screening tests each substance at several concentrations.
`O=S(=O)(O)CCS`: the outcome was inactive.
Under `OC[C@@H](O)[C@@H](O)[C@H](O)[C@@H](O)CO` stands “inactive”; under `c1ccc2ccccc2c1`, “inactive”.
The value for `CC(C)(CO)COC(=O)C(C)(C)CO` was “inactive”; that for `CC1COc2ccccc2N1C(=O)C(Cl)Cl` (stereo not given) was “inactive”; that for `CCCCCCCCC` was “inactive”.
Turning to `Cc1cc(=O)[nH]c(C(C)C)n1`, the outcome was inactive.
For the compound `Nc1cc(-c2ccncc2)c[nH]c1=O`, the outcome was inactive.
With `CC(=O)Nc1ccc(C(=O)O)cc1`, the result was inactive.
Turning to `COCC(=O)O`, the outcome was inactive.
As for `O=S(=O)(O)c1cc(S(=O)(=O)O)c2c(N=Nc3ccccc3)c(O)ccc2c1`, the result was inactive.
`CC1(C)CC(N=C=O)CC(C)(CN=C=O)C1` (stereo not given): the result was inactive.
Take `Clc1cc(Cl)c(Cl)cc1Cl`: the outcome was inactive.
Regarding `O=C(Cl)c1c(Cl)c(Cl)c(C(=O)Cl)c(Cl)c1Cl`, the outcome was inactive.
Under `C=C1C2CCC(C2)C1(C)C` (stereo not given) stands “inactive”; under `C=C(C)C(=O)OCCCCCCCCCCCC`, “inactive”.
Take `OC1CCCC1`: the outcome was inactive.
As to `O=Nc1ccc(O)cc1`, the outcome was inactive.
In the case of `CC[Si](OC(C)=O)(OC(C)=O)OC(C)=O`, the outcome was inactive.
Consider `OC[C@@H](O)[C@H](O)[C@H](O)[C@@H](O)CO`, for which the outcome was inactive.
